Results on 35 compounds are retold here after PubChem BioAssay.

The nature of this experiment: compound effects on lung adenocarcinoma cell viability – A549, calcein-AM fluorescence, 48 h, basal, profiling panel (AID 1162). Note: test concentration not given here. Conditions: higher = more signal.
In the case of `C=CCC(OC(C)=O)[C@@H]1[C@@H](N(Cc2ccc(-c3ccccc3)cc2)C(=O)Cc2ccc(OC)cc2)c2cc(OCCCO)ccc2N1C(=O)c1ccc2ccccc2n1` (stereo not given in full), the z-score was -0.072.

Consider `COc1ccc(C#Cc2ccc3c(c2)[C@]2(C(=O)N3)[C@H](C(=O)NC[C@H](O)c3ccccc3)[C@H]3C(=O)O[C@H](c4ccccc4)[C@H](c4ccccc4)N3[C@@H]2c2ccc(OCCO)cc2)cc1`, for which the z-score is 0.415.

Turning to `COCCOC(=O)N1C(=O)[C@@]2(c3cc(C#CC4(O)CCCCCC4)ccc31)[C@H](C(=O)N1CCCCCCC1)[C@H]1C(=O)O[C@H](c3ccccc3)[C@H](c3ccccc3)N1[C@@H]2c1ccccc1OCCO`, the z-score was 0.424.

As for `COC(=O)c1ccc(OC)c(/C=C\CC(OC(C)=O)c2ccccc2)c1` (stereo not given), the z-score was -1.01.

With `Cc1ccc([C@H]2C(C(=O)O)=C[C@@H](C)N2S(=O)(=O)c2ccc(C)cc2)cc1`, the z-score is -0.464.

On to `NCCCCCCNC(=O)[C@H]1C[C@H]2C(=O)NCC(=O)N2[C@H]1c1cccc(OCCO)c1`, for which the z-score is 2.15.

With `COc1ccc(CCN2C(=O)[C@@]3(Cc4ccccc42)c2ccccc2C(=O)N(Cc2ccccc2Cl)[C@H]3c2ccc(CO)cc2)cc1`, the z-score was 0.517.

Consider `C=CC[C@@H](OC(=O)Nc1ccc(OC)cc1)c1ccc(O)c2ccccc12`, for which the z-score is -0.28.

In the case of `CC(C)C[C@@H]1NC(=O)[C@@H]2C[C@H](C(=O)NCCCCCC[N+](C)(C)C)[C@H](c3ccc(O)cc3)N2C1=O`, the z-score is -0.633.

`O=C1C=CC(=O)[C@@H]2CC(COc3ccccc3)=C3[C@@H](CCc4ccccc4)OB(O)C[C@@H]3[C@H]12`: the z-score was -0.491.

Consider `CN(C)CCCCNC(=O)[C@H]1C[C@H]2C(=O)N[C@@H](Cc3ccccc3)C(=O)N2[C@H]1c1ccc(O)cc1`, for which the z-score is -0.451.

For the compound `CCCC[C@H]1OB(O)C[C@H]2C1=C(C)C[C@H]1C(=O)N(Cc3ccccc3)C(=O)[C@H]12`, the z-score was 0.601.

Take `C=C[C@@H](COC(C)=O)N(Cc1ccc([N+](=O)[O-])cc1)S(=O)(=O)c1ccc(Br)cc1`: the z-score is 1.97.

As for `COc1ccc([Si](C)(C)[C@@H]2[C@@H](CCn3cc([C@H](O)c4ccccc4)nn3)O[C@]3(C(=O)N(Cc4ccc(N5C(=O)c6cccc7cccc5c67)cc4)c4ccccc43)[C@H]2C)cc1`, the z-score is -0.725.

Consider `CC(C)(C)OC(=O)CC[C@@]1(C(=O)NCCN2CCOCC2)N=C(c2ccc(OCCCO)cc2)O[C@@H]1c1ccccc1`, for which the z-score was 0.694.

Turning to `O=C1O[C@@H](c2ccccc2)[C@@H](c2ccccc2)N2[C@@H](c3ccccc3OCCO)[C@]3(C(=O)Nc4ccc(C#CC5(O)CCCCCC5)cc43)[C@@H](C(=O)Nc3nc4ccccc4s3)[C@H]12`, the z-score was -1.49.

Turning to `COCCOC(=O)N1C(=O)[C@@]2(c3cc(C#CCNC(N)=O)ccc31)[C@H](c1ccc(OCCO)cc1)N1[C@H](c3ccccc3)[C@H](c3ccccc3)OC(=O)[C@H]1[C@@H]2C(=O)N1CCc2cc(OC)c(OC)cc2C1`, the z-score was 1.24.

For the compound `CCOC(=O)C[C@H]1[C@H](OC(=O)c2ccc(C(=O)c3ccccc3)cc2)[C@@H](NC(=O)C2CCCCC2)c2cc(OCCCO)ccc2N1C(=O)c1ccccc1`, the z-score was -0.195.

In the case of `CC(C)=CCCC(C)=CC(O)C1C=CC2C(=O)N(c3ccccc3)C(=O)C2N1Nc1ccccc1` (stereo not given), the z-score is -0.846.

As for `COC(=O)[C@@]1(Cc2ccc(OC)cc2)[C@H]2c3cc(C(=O)N4CCCC4)n(CCc4c[nH]c5cc(F)ccc45)c3C[C@H]2CN1C(=O)c1ccccc1`, the z-score is 0.866.

On to `Cc1ccc(F)cc1S(=O)(=O)N[C@@H]1CCN(Cc2ccc(-c3ccccc3)cc2)C1`, for which the z-score is -1.8.

For the compound `COC(=O)[C@@]1(Cc2ccc(OC)cc2)[C@H]2c3cc(C(=O)N(C)C)n(Cc4c(OC)[nH]cc(C)c4=O)c3C[C@H]2CN1C(=O)c1ccccc1`, the z-score was 0.249.

`[N-]=[N+]=Nc1ccccc1[C@H]1OC(c2ccc(OCCCO)cc2)=N[C@@]1(CCS(=O)(=O)c1ccccc1)C(=O)O`: the z-score was 0.318.

For `COC(=O)c1ccc(C(O)C2C=CC3C(=O)N(C)C(=O)C3N2NC(=O)OC(C)(C)C)o1` (stereo not given), the z-score was 0.441.

As for `CC=CC(O)C1C=CC2C(=O)N(c3ccccc3)C(=O)C2N1Nc1ccc(C(C)C)cc1` (stereo not given), the z-score is 0.0409.

Regarding `O=C1C[C@@](C(=O)NC2CC2)(c2ccc([N+](=O)[O-])cc2)[C@@H](c2ccc(CO)cc2)N1CC12CC3CC(CC(C3)C1)C2`, the z-score is -1.14.

Consider `COc1ccc(C(O)C2C=CC3C(=O)N(C)C(=O)C3N2Nc2ccccc2)cc1OCc1ccccc1` (stereo not given), for which the z-score is -0.433.

As for `[N-]=[N+]=NCc1ccccc1C[C@@]1(C(=O)N2CCOCC2)N=C(c2ccc(OCCCO)cc2)O[C@@H]1c1ccccc1CN=[N+]=[N-]`, the z-score is 0.052.

With `CN1C(=O)C2C=CC(C(O)c3ccccn3)N(Nc3ccccc3)C2C1=O` (stereo not given), the z-score is 0.169.

With `COc1ccc(C#Cc2ccc3c(c2)[C@]2(C(=O)N3)[C@H](c3ccc(O)cc3)N3[C@H](c4ccccc4)[C@H](c4ccccc4)OC(=O)[C@H]3[C@@H]2C(=O)N2CCCCCCC2)cc1`, the z-score was 0.334.

As for `O=C1OCCC=C[C@H]2OC34C=CCN(Cc5ccccc5)C(=O)[C@H]3N(CCCCCO)C(=O)[C@@H]4C12` (stereo not given in full), the z-score is 0.412.

As to `COC(=O)C(CC#Cc1ccc2c(c1)[C@]1(C(=O)N2)[C@H](C(=O)NC[C@H](O)c2ccccc2)[C@H]2C(=O)O[C@H](c3ccccc3)[C@H](c3ccccc3)N2[C@@H]1c1ccc(OCCO)cc1)C(=O)OC`, the z-score is 1.07.

As to `COCCOC(=O)N1C(=O)[C@@]2(c3cc(C#CCNC(N)=O)ccc31)[C@H](c1ccc(O)cc1)N1[C@H](c3ccccc3)[C@H](c3ccccc3)OC(=O)[C@H]1[C@@H]2C(=O)NC[C@H](O)c1ccccc1`, the z-score is -0.276.

Take `COC(=O)[C@@]1(Cc2ccccc2)[C@H]2c3cc(C(=O)N4CCCC4)n(Cc4ccc(C)o4)c3C[C@H]2CN1C(=O)c1ccccc1`: the z-score is -1.25.

For the compound `COCC(=C=CC[C@H](O)c1ccc(OCCO)cc1)C[C@H](O)c1cc(Cl)cc(Cl)c1O`, the z-score is -1.05.
